# From PubChem BioAssay
# Active and inactive are the calls of the source.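 How the source made its calls, unless noted: active means inhibition at or above 50% at 10 µM; inactive means inhibition below 50%.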
# Tests used:
# [1] = inhibitors of TNFa-induced NFkB p65 translocation, primary screen, imaging, HUVEC, MLSMR starter and 10KST1 sets (AID 438;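 active means inhibition above 20% together with a positive visual image hit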;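 further: compound added about 3h40 before a 20 min TNFalpha stimulation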;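 on inhibition: signal is the nuclear over cytoplasmic p65 intensity ratio per well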); conditions: HUVEC TNFa-induced p65 nuclear translocation; cell count: measured here: nuclei count (cytotoxicity indicator), at 2.08 µM; inhibition: at 2 µM, stronger effect = higher value, 0% TNFa-plus-vehicle, 100% no-TNFa wells
# [2] = reduction of polyQ htt aggregates in cells – imaging, exon1htt(103Q)mCFP cells, high-content imaging, primary screen (AID 483;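 active means visual image review flags a hit and inhibition of aggregation exceeds 20%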;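 further: compound exposure lasted 3 days before fixation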;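 on nuclei count: percent of the per-plate median nuclei count of sample wells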); conditions: exon1htt(103Q)mCFP cell line, aggregate imaging, at 2 µM; inhibition of aggregation: stronger effect = higher value; nuclei count: measured here: cell count, toxicity
# [3] = endothelial E-selectin expression blockers – imaging, HUVEC, immunofluorescence, MLSMR starter and 10KST1 sets, primary screen (AID 487;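 active means visually confirmed hit in the image check and inhibition above 20%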;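 on inhibition: signal is fraction of cell area covered by stained E-selectin grains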;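 on nuclei count: 100% = median nuclei count of all wells on the same plate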); conditions: HUVEC TNFalpha-induced E-selectin immunofluorescence imaging, at 2 µM; inhibition: stronger effect = higher value; nuclei count: measured here: cell number, toxicity
# [4] = biological target: Voltage-gated potassium channel subunit beta-2 (Rattus norvegicus) (UniProt P62483); assay: inhibitors of rat Kvbeta2 reductase activity – biochemical, NADPH fluorescence, primary screen (AID 622;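 active means fluorescence slope higher than the sample average by over 3 SD, cut at about -0.22 in these data, passing the limit was not always enough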;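 further: slope of raw intensity against log time taken from 70 to 1610 s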); conditions: recombinant KvBeta, 4-cyanobenzaldehyde reduction, at 10 µM, stronger effect = higher value
# Voltage-gated potassium channel subunit beta-2 (Rattus norvegicus), sequence (P62483 whole entry, looked up): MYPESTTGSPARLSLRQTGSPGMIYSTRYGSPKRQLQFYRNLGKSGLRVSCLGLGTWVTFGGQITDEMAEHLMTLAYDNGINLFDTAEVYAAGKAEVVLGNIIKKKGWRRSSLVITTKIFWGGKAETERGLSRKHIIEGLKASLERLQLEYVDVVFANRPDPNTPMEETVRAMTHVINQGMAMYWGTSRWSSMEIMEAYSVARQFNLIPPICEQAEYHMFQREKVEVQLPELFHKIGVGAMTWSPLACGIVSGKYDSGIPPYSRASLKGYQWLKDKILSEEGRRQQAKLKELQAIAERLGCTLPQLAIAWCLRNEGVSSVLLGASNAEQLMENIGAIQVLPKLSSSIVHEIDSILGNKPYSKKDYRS
# [5] = biological target: Voltage-gated potassium channel subunit beta-2 (Rattus norvegicus) (UniProt P62483); assay: enhancers of rat Kvbeta2 NADPH turnover – biochemical, NADPH fluorescence, primary screen (AID 623;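 active means NADPH fluorescence slope more negative than the mean of all samples by about 3 SD, 99.7% confidence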;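 further: fluorescence intensity change per second fitted from 20 to 320 s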); conditions: Recombinant KvBeta, NADPH fluorescence decrease slope, 10 min; at 10 µM; stronger effect = lower value
# [6] = biological target: Alpha-2C adrenergic receptor (Homo sapiens) (UniProt P18825); assay: compounds altering alpha2C-coupled GIRK flux – cell-based, HEK293 alpha2C/GIRK1/2, thallium flux, primary screen (AID 624;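 active means fluorescence slope after compound addition differing from the mean of all screened samples at 99.7% confidence, in either direction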;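 further: slope of fluorescence ratio to pre-addition baseline per second over 15 to 24 s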); conditions: thallium flux BTC fluorescence, at 10 µM, actives lie on both sides
# Alpha-2C adrenergic receptor (Homo sapiens), sequence (P18825 whole entry, looked up): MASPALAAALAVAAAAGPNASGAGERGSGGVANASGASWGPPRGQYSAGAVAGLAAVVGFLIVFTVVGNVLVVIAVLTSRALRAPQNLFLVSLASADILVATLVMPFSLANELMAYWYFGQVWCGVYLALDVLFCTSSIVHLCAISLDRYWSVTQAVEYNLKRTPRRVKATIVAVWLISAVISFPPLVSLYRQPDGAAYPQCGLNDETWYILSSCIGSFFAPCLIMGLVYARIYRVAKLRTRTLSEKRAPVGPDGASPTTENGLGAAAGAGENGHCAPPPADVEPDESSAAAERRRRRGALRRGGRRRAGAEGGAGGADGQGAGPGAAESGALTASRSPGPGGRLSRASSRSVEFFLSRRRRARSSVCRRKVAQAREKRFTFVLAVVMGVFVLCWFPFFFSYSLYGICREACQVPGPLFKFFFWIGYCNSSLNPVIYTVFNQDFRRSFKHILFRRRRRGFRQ
# [7] = blockers of RIG-like receptor reporter activation – cell-based, Sendai virus stimulus, luciferase, 10K MLSCN set, TLR/RLR signaling modifier project, primary screen (AID 602276); conditions: HEK293 RL24 IRF3 luciferase reporter, at 10 µM, stronger effect = higher value;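 further: firefly luciferase from ISG56 promoter only with Renilla not read in this screen; 0% = Sendai virus plus DMSO and 100% = medium plus DMSO without virus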
# [8] = TLR3 IRF3 reporter activation blockers – cell-based, poly I:C stimulus, luciferase, 10K MLSCN set, primary screen (AID 602277;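 active means inhibition of the reporter signal at or above 50%; inactive means inhibition below 50%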); conditions: HEK293-TLR3 RL24 IRF3 luciferase reporter, at 10 µM, stronger effect = higher value
SMILES,cell count [1],inhibition [1],inhibition of aggregation [2],nuclei count [2],inhibition [3],nuclei count [3],fluorescence slope [4],NADPH fluorescence slope [5],slope [6],inhibition [7],inhibition [8]
COC(=O)c1c(C#N)c(N)nc2c1CCC2,474,-0.6% (inactive),18.2% (inactive),80.9%,33.1% (inactive),92.6%,-0.00808 (active),-2e-06 (inactive),0.00834 (inactive),9.2% (inactive),8.56% (inactive)
O=C(Nc1ccc(Cl)cn1)c1cccnc1,340,-8% (inactive),2.7% (inactive),107%,-1.5% (inactive),102%,-0.473 (inactive),1.1e-05 (inactive),0.00527 (inactive),-14% (inactive),-34.8% (inactive)
COc1ccc(CCN2CC(O)=C(c3nc4ccccc4c(=O)[nH]3)C2=N)cc1OC,642,-0.8% (inactive),-7.4% (inactive),83.2%,-35.6% (inactive),98.6%,-0.489 (inactive),-1e-06 (inactive),0.00682 (inactive),2.39% (inactive),7.15% (inactive)
C=CCN1C(=O)C2(c3ccccc31)C1CCCC=C1C(C#N)=C(N)C2(C#N)C#N (stereo not drawn),752,-19.9% (inactive),10.4% (inactive),110%,41% (inactive),101%,-0.559 (inactive),-8.6e-06 (inactive),0.00492 (inactive),-7.36% (inactive),-8.22% (inactive)
COC(=O)C(C)Sc1nnc2n(-c3cccc(C)c3)c(=O)c3c4c(sc3n12)CCCC4 (stereo not drawn),660,9.4% (inactive),7.6% (inactive),101%,-1.2% (inactive),120%,-0.58 (inactive),-3.5e-06 (inactive),0.00585 (inactive),-16% (inactive),-7.85% (inactive)
CN(c1ccccc1)S(=O)(=O)c1ccc(C(=O)OCC(=O)N2CCOCC2)cc1,420,-5.7% (inactive),8.2% (inactive),92.9%,0.3% (inactive),105%,-0.583 (inactive),-6.4e-05 (inactive),0.00565 (inactive),11.4% (inactive),22% (inactive)
O=C(c1cccc(C(=O)N2CCN(c3ccccc3)CC2)c1)N1CCN(c2ccccc2)CC1,667,-2.6% (inactive),1.8% (inactive),98.6%,-86.1% (inactive),112%,-0.456 (inactive),3e-05 (inactive),0.00517 (inactive),4.89% (inactive),-1.16% (inactive)
CCCOc1ccc(OCCSc2ncccn2)cc1,811,-13% (inactive),24.7% (inactive),108%,-93.3% (inactive),108%,-0.454 (inactive),2.1e-05 (inactive),0.0061 (inactive),-39.4% (inactive),-92% (inactive)
COc1ccc(C(=O)N(CCN2CCOCC2)CC(=O)NC2CCCC2)cc1OC,402,0.5% (inactive),-20.8% (inactive),108%,-41.4% (inactive),109%,-0.597 (inactive),-5.3e-05 (inactive),0.00354 (inactive),-8.79% (inactive),-6.82% (inactive)
O=S(=O)(c1cccc2nsnc12)N1CCN(c2ncccn2)CC1,573,-15.2% (inactive),5.1% (inactive),99.7%,-93.3% (inactive),120%,-0.408 (inactive),-4.2e-05 (inactive),0.00508 (inactive),12.7% (inactive),31.3% (inactive)
O=C(NCC1CCCO1)C1CCN(S(=O)(=O)c2cccc3cccnc23)CC1 (stereo not drawn),651,-5% (inactive),6.8% (inactive),104%,-63.2% (inactive),114%,-0.516 (inactive),1.4e-05 (inactive),0.00614 (inactive),10.7% (inactive),25.3% (inactive)
Nc1c(C(=O)NCCN2CCOCC2)c2nc3ccccc3nc2n1-c1ccc2c(c1)OCO2,337,-8.4% (inactive),-2.4% (inactive),96.7%,-53.1% (inactive),74%,-0.348 (inactive),-6.2e-05 (inactive),0.00388 (inactive),11.3% (inactive),16.5% (inactive)
COc1ccc(NC(=O)CSc2nnc(-c3ccccc3)n2N)cc1,438,0% (inactive),4.9% (inactive),103%,-13.6% (inactive),114%,-0.38 (inactive),9.8e-06 (inactive),0.00577 (inactive),15.8% (inactive),24% (inactive)
O=C(NC1(C(=O)NC2CCCCC2)CCCCC1)c1ccc2c(c1)OCO2,578,6.3% (inactive),16.2% (inactive),96.2%,-45.8% (inactive),91.4%,-0.524 (inactive),-3.1e-05 (inactive),0.00509 (inactive),7.94% (inactive),19% (inactive)
Cc1ccccc1Cn1nc(C)c(NC(=O)c2noc3c2CCc2ccccc2-3)c1C,720,2.9% (inactive),4.7% (inactive),78.3%,-88.7% (inactive),108%,-0.588 (inactive),4e-06 (inactive),0.00754 (inactive),8.23% (inactive),0.0552% (inactive)
O=C(Cn1nnc2ccccc2c1=O)NC1CCCc2ccccc21 (stereo not drawn),485,-2.9% (inactive),-0.1% (inactive),108%,10.6% (inactive),92.5%,-0.486 (inactive),-1.6e-05 (inactive),0.00524 (inactive),17% (inactive),25% (inactive)
COc1ccc(OC)c(CNC(=O)COc2cc(=O)n(C)c3ccccc23)c1,367,4.3% (inactive),-8.1% (inactive),105%,18% (inactive),100%,-0.349 (inactive),-7.1e-06 (inactive),0.00576 (inactive),6.07% (inactive),6.23% (inactive)
CC(=O)N(CCN(C(C)=O)c1ccccc1)c1ccccc1,448,-1.1% (inactive),4% (inactive),80.2%,12.5% (inactive),88.5%,-0.454 (inactive),7e-05 (inactive),0.00518 (inactive),13.8% (inactive),17.2% (inactive)
COc1ccc(C(=O)Nc2ccc(S(=O)(=O)Nc3onc(C)c3C)cc2)cc1,501,3.7% (inactive),-4.3% (inactive),110%,16.1% (inactive),111%,-0.354 (inactive),-5.4e-05 (inactive),0.00607 (inactive),4.94% (inactive),2% (inactive)
Cn1cccc1Cc1nnc(SCC(=O)Nc2ccccc2F)n1-c1ccc(F)cc1,878,-2.3% (inactive),-8.8% (inactive),108%,-44.3% (inactive),113%,-0.561 (inactive),-8.8e-05 (inactive),0.00608 (inactive),5.41% (inactive),24.9% (inactive)
Cc1cc(C)nc(SCC(=O)Nc2ccc(S(=O)(=O)Nc3nccs3)cc2)n1,312,9% (inactive),5.3% (inactive),97.6%,-21.2% (inactive),116%,-0.383 (inactive),-5.8e-05 (inactive),0.00544 (inactive),10% (inactive),32.8% (inactive)
CCn1c(SCC(=O)Nc2cccc(C)c2)nc2c(c1=O)SC(C)C2 (stereo not drawn),576,-3.4% (inactive),40.7% (inactive),85.6%,-11.7% (inactive),86%,-0.537 (inactive),-4.6e-05 (inactive),0.00615 (inactive),12.1% (inactive),25.9% (inactive)
Cc1c2cnn(CC(=O)N3CCN(c4ncccn4)CC3)c(=O)c2c(C)n1Cc1ccc(F)cc1,405,-9.2% (inactive),4.7% (inactive),99.5%,-130% (inactive),118%,-0.371 (inactive),-3.3e-05 (inactive),0.00444 (inactive),-14.2% (inactive),-8.56% (inactive)
Cc1cnc(C(=O)OCC(=O)Nc2ccc(Cl)cc2Cl)cn1,738,8.7% (inactive),-16.9% (inactive),119%,-37% (inactive),94.9%,-0.51 (inactive),-5.1e-05 (inactive),0.00552 (inactive),10.9% (inactive),14.7% (inactive)
O=C1Nc2ccccc2OC1CC(=O)N1CCCC1 (stereo not drawn),491,-6.6% (inactive),44.6% (active),80.1%,-105% (inactive),115%,-0.522 (inactive),-1.3e-05 (inactive),0.00582 (inactive),6.75% (inactive),28.5% (inactive)
COc1ccccc1NC(=O)c1ccc(COc2ccccc2OC)o1,596,-15.7% (inactive),-20% (inactive),132%,-77.6% (inactive),107%,-0.605 (inactive),2.4e-05 (inactive),0.00349 (inactive),12.4% (inactive),4.47% (inactive)
CCOc1ccc2[nH]c(=O)c(CN(Cc3nnnn3CCc3ccccc3)CC3CCCO3)cc2c1 (stereo not drawn),742,-1.7% (inactive),-4.9% (inactive),113%,17.7% (inactive),107%,-0.476 (inactive),-0.000196 (inactive),0.00465 (inactive),3.9% (inactive),16.9% (inactive)
CCn1nc(C)c(NC(=O)c2cc(Br)ccc2Cl)c1C,497,-5.8% (inactive),-21.4% (inactive),111%,-17.6% (inactive),115%,-0.445 (inactive),-0.000104 (inactive),0.00617 (inactive),14.4% (inactive),25% (inactive)
